# PubChem BioAssay
# Records with an inconclusive call do not appear. Calls of active or inactive are those of the source.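 The calls were made as follows, unless noted: active = luciferase signal above three times the same-plate solvent-only control wells; inactive = the rest.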
# Assays:
# [1] = molecular target: Mitogen-activated protein kinase 7 (Homo sapiens) (UniProt Q13164); test: ERK5 transactivation activators in reporter cells, primary screen, cell-based, HTS (AID 1508626); conditions: HeLa Gal4-ERK5 transactivation, 18 h, at 5 µM, stronger effect = higher value;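 also: luciferase driven by Gal4-ERK5 fusion binding five Gal4 sites before minimal TATA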
# Mitogen-activated protein kinase 7 (Homo sapiens), sequence (Q13164 whole entry, looked up, the tested form may be a part): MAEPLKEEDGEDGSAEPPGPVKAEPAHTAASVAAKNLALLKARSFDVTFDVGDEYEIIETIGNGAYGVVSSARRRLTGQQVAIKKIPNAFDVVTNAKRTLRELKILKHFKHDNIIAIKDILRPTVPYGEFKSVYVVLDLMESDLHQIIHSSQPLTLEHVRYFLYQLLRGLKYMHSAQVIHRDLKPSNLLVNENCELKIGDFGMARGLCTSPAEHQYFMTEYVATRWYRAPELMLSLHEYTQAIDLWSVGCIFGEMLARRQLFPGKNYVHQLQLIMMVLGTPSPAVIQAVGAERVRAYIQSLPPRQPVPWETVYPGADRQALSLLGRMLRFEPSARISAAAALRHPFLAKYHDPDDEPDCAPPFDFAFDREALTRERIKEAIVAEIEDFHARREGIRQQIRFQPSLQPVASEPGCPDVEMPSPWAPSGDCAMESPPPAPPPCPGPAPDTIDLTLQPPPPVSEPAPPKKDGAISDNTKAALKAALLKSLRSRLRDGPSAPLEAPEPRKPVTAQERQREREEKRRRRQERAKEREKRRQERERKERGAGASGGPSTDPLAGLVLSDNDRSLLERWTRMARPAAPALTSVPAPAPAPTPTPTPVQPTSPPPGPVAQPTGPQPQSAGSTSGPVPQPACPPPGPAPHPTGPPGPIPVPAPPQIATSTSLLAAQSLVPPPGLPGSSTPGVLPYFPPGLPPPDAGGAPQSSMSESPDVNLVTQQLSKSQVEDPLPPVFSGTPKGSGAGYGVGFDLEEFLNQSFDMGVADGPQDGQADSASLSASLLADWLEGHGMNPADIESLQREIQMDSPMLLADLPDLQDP
# [2] = hESC survival regulators, cell-based (AID 493140; call rule not given here;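 also: cells exposed to compounds for four days before counting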); conditions: human embryonic stem cell survival screen; stronger effect = higher value
# [3] = growth inhibition of DIPG glioma cells, dose response, cell-based, JHH-DIPG-1, MIPE4.0, CellTiter-Glo, qHTS (AID 1347062; cut-off not given, nearly all actives have AC50 up to about 27 µM); conditions: JHH-DIPG-1 viability, CellTiter-Glo ATP luminescence
# [4] = growth inhibition of DIPG glioma cells, dose response, cell-based, SU-DIPG-IV, MIPE4.0, CellTiter-Glo, qHTS (AID 1347063; cut-off not given, nearly all actives have AC50 up to about 30 µM;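 also: compound exposure lasted 48 hours before the viability readout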); conditions: SU-DIPG-IV viability, CellTiter-Glo ATP luminescence
# [5] = growth inhibition of DIPG glioma cells, dose response, cell-based, SU-DIPG-XIII, MIPE5.0, CellTiter-Glo, qHTS (AID 1347064; cut-off not given, nearly all actives have AC50 up to about 23 µM); conditions: SU-DIPG-XIII viability, CellTiter-Glo ATP luminescence
# [6] = viability loss in pontine glioma line – cell-based, SU-DIPG-XXV, MIPE5.0, CellTiter-Glo, qHTS, dose response (AID 1347065; cut-off not given, nearly all actives have AC50 up to about 26 µM;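 also: cells exposed to compound for 48 hours before ATP readout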); conditions: CellTiter-Glo ATP luminescence
# [7] = JHH-DIPG-1 glioma cell viability, MIPE5.0 library, CellTiter-Glo luminescence, qHTS (AID 1347067; cut-off not given, nearly all actives have AC50 up to about 26 µM;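 also: cells exposed to compound for 48 hours before readout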); conditions: JHH-DIPG-1 glioma viability, CellTiter-Glo ATP luminescence
# [8] = circadian clock period modulators, cell-based, LOPAC library, luminescence reporter (AID 2774; call rule not given here;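 also: values are relative to mean of DMSO wells on each plate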); conditions: circadian reporter cells, at 7 µM, actives lie on both sides
# [9] = test system: Hepatitis C virus NS3 helicase; test: HCV NS3 helicase inhibitors, primary screen, biochemical, fluorescence polarization, LOPAC1280 library (AID 687035; in the data active = inhibition above about 37%); conditions: Purified HCV NS3 helicase, Cy5-dT15 ssDNA binding fluorescence polarization; stronger effect = higher value; concentration not given here
# [10] = Cy5 fluorescence quenching or enhancement artefacts, artefact control for HCV NS3 helicase inhibitor project, biochemical, LOPAC1280 (AID 687037; call rule not given here); conditions: Cy5-DNA-NS3h complex fluorescence interference counterscreen
# [11] = phospholipid biosynthesis inhibitors in animal cells, primary screen, cell-based, LOPAC library, screen 4 (AID 1347384; call rule not given here); conditions: phospholipid biosynthesis inhibition screen, at 10 µM
# [12] = LFS_MB_P medulloblastoma growth inhibition, cell-based, chromothripsis tumors, cisplatin or BGB combos (AID 1671449; in the data active = inhibition above about 80%;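 also: cells exposed for 96 hours; 0% = vehicle DMSO and 100% = killing by high DMSO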); conditions: LFS_MB_P medulloblastoma cells
# [13] = HDN33 neuroblastoma growth inhibition, cell-based, chromothripsis tumors, cisplatin or BGB combos (AID 1671450; in the data active = inhibition above about 80%;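 also: cells exposed to compound for four days; 0% = vehicle DMSO and 100% = cell killing by high DMSO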); conditions: HDN33 neuroblastoma cells, stronger effect = higher value
# [14] = ICB984 medulloblastoma cell growth inhibition, synergistic combos for chromothripsis tumors, cisplatin or BGB combos (AID 1671451; call rule not given here;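 also: cells exposed for 96 hours before readout; 0% = vehicle DMSO and 100% = killing by high DMSO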); conditions: ICB984 medulloblastoma cells, drug combinations, stronger effect = higher value
# [15] = HTB85 osteosarcoma cell growth inhibition, synergistic combos for chromothripsis tumors, BGB or cisplatin IC20 combos (AID 1671453; in the data active = inhibition above about 80%;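 also: cells exposed for 96 hours before readout; 0% = vehicle DMSO and 100% = high DMSO killing control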); conditions: HTB85 osteosarcoma cells, drug combinations, stronger effect = higher value
# [16] = MDA-MB-436 breast carcinoma cell growth inhibition, synergistic combos for chromothripsis tumors, BGB or cisplatin combos (AID 1671458; call rule not given here;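 also: cells exposed for 96 hours; 0% = vehicle DMSO and 100% = killing by high DMSO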); conditions: MDA-MB-436 breast carcinoma growth inhibition, drug combinations, stronger effect = higher value
# [17] = growth inhibition of BT084 medulloblastoma cells, cell-based, ICGC_MB145, cisplatin and BGB IC40 combos (AID 1671461; in the data active = inhibition above about 80%;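 also: cells exposed to drugs for 96 hours; 0% = vehicle DMSO and 100% = high DMSO full killing control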); conditions: drug combinations, stronger effect = higher value
# [18] = growth inhibition of RCMB18 medulloblastoma cells, cell-based, cisplatin and BGB IC40 combos (AID 1671462; in the data active = inhibition above about 80%;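 also: cells exposed to compound for four days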); conditions: stronger effect = higher value
# [19] = growth inhibition of CRL1545 osteosarcoma cells, cell-based, cisplatin and BGB IC20 combos (AID 1671464; in the data active = inhibition above about 80%;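 also: cells exposed to compound for 96 hours before readout; 0% = vehicle DMSO and 100% = high DMSO killing control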); conditions: stronger effect = higher value
# [20] = measured here: with BGB IC20 combination, at 0.5 µM
# [21] = measured here: with cisplatin IC20 combination, at 0.5 µM
smiles,measurement,setting,value
NC(=O)CCCCC1CCSS1 (centres undefined),luciferase signal,[1],44 AU (inactive)
O=C(Nc1ccc(C(=O)O)c(O)c1)c1ccccc1,luciferase signal,[1],48 AU (inactive)
CC(O)Cn1cnc2c1c(=O)n(C)c(=O)n2C (centres undefined),survival,[2],7 (inactive)
same,luciferase signal,[1],104 AU (inactive)
OC1C(O)C(O)C(O)C(O)C1O (centres undefined),luciferase signal,[1],40 AU (inactive)
CC[C@@H](CO)NCCN[C@@H](CC)CO,luciferase signal,[1],40 AU (inactive)
CCOCC(O)COc1ccc(NC(=O)CC[S+](C)C)cc1 (centres undefined),outcome,[3],inactive
same,outcome,[4],inactive
same,outcome,[5],inactive
same,outcome,[6],inactive
same,outcome,[7],inactive
C[C@@]12C(=O)OC(=O)[C@]1(C)C1CCC2O1,survival,[2],0.417 (inactive)
CC(C)CCCC(C)N (centres undefined),luciferase signal,[1],56 AU (inactive)
C[N+](C)(C)CCCCCCCCCC[N+](C)(C)C,period change,[8],0.03 h (inactive)
same,survival,[2],4 (inactive)
same,inhibition,[9],2% (inactive)
same,fluorescence ratio (interference),[10],1 (inactive)
same,outcome,[11],inactive
same,luciferase signal,[1],60 AU (inactive)
CN(C)CCCOc1nn(Cc2ccccc2)c2ccccc12,survival,[2],9 (inactive)
same,luciferase signal,[1],92 AU (inactive)
NC(=O)C1(N2CCCCC2)CCN(CCCC(=O)c2ccc(F)cc2)CC1,luciferase signal,[1],52 AU (inactive)
O=C1c2ccccc2C(=O)C1c1ccc(Br)cc1,luciferase signal,[1],56 AU (inactive)
COc1cc(C(=O)NCCCCCC(=O)O)cc(OC)c1OC,luciferase signal,[1],36 AU (inactive)
Nc1ncn([C@H]2C[C@H](O)[C@@H](CO)O2)c(=O)n1,outcome,[3],inactive
same,outcome,[4],inactive
same,outcome,[5],inactive
same,outcome,[7],inactive
same,inhibition,"[12]; at 0.5 µM, stronger effect = higher value",6.06% (inactive)
same,inhibition,"[12]; measured here: combination with BGB IC20, at 0.005 µM",-1.4%
same,inhibition,"[12]; measured here: combination with BGB IC40, at 0.005 µM",-3.75%
same,inhibition,"[12]; measured here: combination with BGB IC40, at 0.05 µM",-40.3%
same,inhibition,"[12]; measured here: combination with cisplatin, at 0.5 µM, stronger effect = higher value",19.6%
same,inhibition,"[12]; measured here: combination with cisplatin, at 5 µM, stronger effect = higher value",18%
same,inhibition,"[13]; BGB combo, at 5 µM",50.3%
same,inhibition,[13]; at 0.5 µM,24.3% (inactive)
same,inhibition,"[13]; cisplatin combo, at 5 µM",54.4%
same,inhibition,[13]; [20],30.2%
same,inhibition,[13]; [21],11.6%
same,inhibition,"[13]; single agent, at 5 µM",52.1%
same,inhibition,"[14]; BGB IC20 combo, at 0.005 µM",-3.18%
same,inhibition,"[14]; BGB IC40 combo, at 0.005 µM",-34%
same,inhibition,"[14]; BGB IC40 combo, at 0.05 µM",-19.3%
same,inhibition,[14]; at 0.5 µM,-18% (inactive)
same,inhibition,"[14]; cisplatin combo, at 0.05 µM",-23.6%
same,inhibition,"[14]; cisplatin combo, at 0.5 µM",-14.1%
same,inhibition,"[14]; cisplatin combo, at 5 µM",-50.9%
same,inhibition,"[14]; measured here: 5 uM single agent, at 5 µM",-6.92%
same,inhibition,[15]; at 0.5 µM,3.38% (inactive)
same,inhibition,"[15]; measured here: with BGB IC20, at 0.5 µM",2.59%
same,inhibition,"[15]; measured here: with BGB IC20, at 5 µM",19.3%
same,inhibition,"[15]; measured here: with cisplatin IC20, at 0.5 µM",-6.21%
same,inhibition,"[15]; measured here: with cisplatin IC20, at 5 µM",27.4%
same,inhibition,"[15]; single agent, at 5 µM",40.2%
same,inhibition,[16]; at 0.5 µM,17.4% (inactive)
same,inhibition,"[16]; measured here: BGB combination, at 0.5 µM",28.5%
same,inhibition,"[16]; measured here: BGB combination, at 5 µM",26.2%
same,inhibition,"[16]; measured here: cisplatin combination, at 0.5 µM",6.25%
same,inhibition,"[16]; measured here: cisplatin combination, at 5 µM",4.64%
same,inhibition,[17]; at 0.5 µM,-3.99% (inactive)
same,inhibition,"[17]; cisplatin combination, at 0.5 µM",-10.2%
same,inhibition,"[17]; cisplatin combination, at 5 µM",16.2%
same,inhibition,"[17]; measured here: BGB IC40 combination 0.05 uM, at 0.05 µM",-0.777%
same,inhibition,"[17]; single agent, at 5 µM",-11.6%
same,inhibition,[18]; at 0.5 µM,-2.53% (inactive)
same,inhibition,"[18]; cisplatin combo, at 5 µM",-31%
same,inhibition,"[18]; measured here: BGB IC40 combination, at 0.05 µM",7.83%
same,inhibition,"[18]; measured here: combination with cisplatin, at 0.5 µM",-5.57%
same,inhibition,"[18]; single agent, at 5 µM",7.32%
same,inhibition,[19]; at 0.5 µM,-20.4% (inactive)
same,inhibition,[19]; [20],-0.059%
same,inhibition,[19]; [21],-32.7%
same,inhibition,"[19]; single agent, at 0.05 µM",-13.4%
same,inhibition,"[19]; single agent, at 5 µM",5.37%
